Here are results for 39 compounds from PubChem BioAssay (NCI).

Compounds without any hit were thinned out: in the full panel of roughly 83,000, 20% have a hit.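 Activity criterion: percent growth below 10, measured after cells in 96-well plates were exposed to a single compound concentration for 48 hours.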 Unmarked numbers belong to inactive results. Calls of active or inactive are those of the source.

This assay deals with EKVX NSCLC. As to the kind of experiment: NCI-60 one-dose screen, 48 h (100 = growth as untreated, 0 = no growth, -100 = all killed). Particulars: 10 µM unless noted.
As to `COc1ccc(-c2csc(NC(=O)CN3CCN(c4cc5c(cc4F)c(=O)c(C(=O)O)cn5C4CC4)CC3)n2)cc1`, the growth was 26.2%. Regarding `O=C(O)c1ccc(=O)[nH]n1`, the growth is 116%. The same measure for `COc1ccc(-c2cc(NC(=O)Nc3ccc(O)cc3)no2)cc1`: 77.2%. `CCN(CC)CCCNc1cc(OC)cc2nc3cc(Cl)ccc3nc12`: the growth was 0.555% (active). To `Clc1nc(Cl)c2c3c(sc2n1)CCCC3` belongs 89.8%; to `CNCCCn1c2c(c3ccc([N+](=O)[O-])cc3c1=O)C(=O)c1cc(OC)cnc1-2`, 4.21% (active). To `C=C1CC2(OC1=O)C(=O)Nc1ccccc12` (centres undefined) belongs 74.4%; to `CN1CCN(Cc2ccc(NC(=O)c3cncc(C#Cc4c(N)ncc5ccc(C#N)cc45)c3)cc2C(F)(F)F)CC1`, -55.3% (active). To `O=C1O[C@H]([C@H](O)CO)C(O)=C1O` belongs 110%.

On to `COC(=S)SCN(CSC(=S)OC)c1ccc(Cl)cc1`, for which the growth was 70.3%.

Take `Cc1ccc(/C=C2\Oc3cc(OCC(=O)c4ccc(Cl)cc4)ccc3C2=O)cc1`: the growth was 107%.

On to `CCN(C(=O)CN1CCN(c2cc3c(cc2F)c(=O)c(C(=O)O)cn3C2CC2)CC1)c1nc(-c2ccc(OC)cc2)cs1`, for which the growth was 58.9%.

With `OC(c1cc(-c2ccccc2)nc2ccc(Cl)cc12)C1CCCCN1` (centres undefined), the growth is 63%.

For the compound `CC#CC#Cc1cccc(=O)o1`, the growth is 20.7%. The same measure for `CNCc1cccc2c1OCCOCCOCCN(C)S(=O)(=O)c1ccc(cc1)-c1cnc(N)c(n1)C(=O)N2`: 43.6%; for `CCCCCCCCCCCCCCCCCCSC1=CC(=O)C(OC)=C(OC)C1=O`: 91.3%. The same measure for `CC1=C(C)C(=O)OC([C@](C)(O)[C@]2(O)CC[C@@]3(O)[C@@H]4C[C@H]5O[C@]56CC=CC(=O)[C@]6(C)[C@H]4CC[C@]23COC(=O)c2ccc(C)o2)C1` (some centres undefined): -46.9% (active); for `O=C1C[C@H](Sc2nc(-c3ccc(F)cc3)cc(C(F)(F)F)n2)[C@H]2CO[C@@H]1O2`: 107%; for `C=C1CC[C@@H]2[C@](C)(COC(C)=O)[C@H](OC(C)=O)CC[C@@]2(C)[C@@H]1CC(Nc1ccc(S(=O)(=O)Nc2nc(C)cc(C)n2)cc1)C1=CCOC1=O` (some centres undefined): 74.5%.

In the case of `COc1ccc(S(=O)(=O)NCCNc2nccc(-c3c(-c4cccc([N+](=O)[O-])c4)nc4sccn34)n2)cc1`, the growth was 82.1%. `O=C(Nc1ccc(Nc2cc(Nc3ccccc3)ncn2)cc1)Nc1cc(C(F)(F)F)ccc1F`: the growth was 80.5%. To `COc1ccc(/C=C/C(=O)c2c(O)c(C)c(O)c3c2OC2=CC(O)=C(C(C)=O)C(=O)[C@]23C)cc1` belongs -2.89% (active). To `C=C(C[n+]1ccccc1)[C@@H]1CC[C@]2(C(=O)OC)CC[C@]3(C)[C@H](CC[C@@H]4[C@@]5(C)CC[C@H](O)C(C)(C)[C@@H]5CC[C@]43C)[C@@H]12` belongs 104%. Take `CCCCCCCCCCCCNC(=O)[C@H]1CSC(c2ccc(OC)c(F)c2)N1` (some centres undefined): the growth was -87.4% (active). To `COc1ccccc1N1CCN(CCn2c(=O)c3c(c4ccccc4n3C)n(C)c2=O)CC1` belongs 106%. The same measure for `CC(C)[C@H]1COC(=O)N1[C@@H]1C(=O)N([C@@H](CCC(=O)N2CCN(C3CCCC3)CC2)C(=O)N[C@@H]2CCCc3ccccc32)[C@@H]1/C=C/c1cccc(Br)c1`: 48.2%.

On to `Cc1nc2nc(N)nc(N)c2nc1C`, for which the growth was 97.9%.

Take `COc1cnc2c(c1)C(=O)c1c-2n(CCCBr)c(=O)c2cc([N+](=O)[O-])ccc12`: the growth was 34.2%. The same measure for `COc1ccc(-n2cc(-c3ccccc3)c3c(SCC(=O)N/N=C/c4ccc([N+](=O)[O-])cc4)ncnc32)cc1`: 97%; for `O=C(O)c1cn(C2CC2)c2cc(N3CCN(Cc4nc5c(cnn5-c5ccc([N+](=O)[O-])cc5)c(=O)[nH]4)CC3)c(F)cc2c1=O`: 93.4%; for `CCOC(=O)c1cnc2ccc(OC)cc2c1Nc1cccc(S(=O)(=O)NC)c1`: 104%. To `CCN(CC)CCCC(C)NCCCNc1cccc2cccnc12` (centres undefined) belongs 101%. The same measure for `COc1ccc(C/C(C)=C(\c2ccc(Cl)cc2)c2ccc(OCCN3CCCCCC3)cc2)cc1`: 91.7%; for `C=C1C(=O)O[C@H]2[C@H]1CC/C(Cn1cc(Cn3ccc4cc(Cl)ccc43)nn1)=C\CC[C@@]1(C)O[C@@H]21`: 42.4%. `COc1cc(/C=N/N(C)C)ccc1O`: the growth was 105%. On to `CC(=O)Nc1ccc2c(c1)c(NC(C)=O)nn2C(=O)Nc1ccc(Cc2ccccc2)cc1`, for which the growth is 71.3%. On to `CC(C)(C)n1cc(-c2ccnc(NCCNS(=O)(=O)c3ccccc3)c2)c(-c2cccc(O)c2)n1`, for which the growth is 63.4%.

For `CN1C2CCC1/C(=C\c1ccc(Cl)cc1)C1=C2[C@@H](c2ccc(Cl)cc2)C(C#N)=C(N)O1` (some centres undefined), the growth was 75.7%. The same measure for `O=[N+]([O-])c1cccc(-c2nc3sccn3c2-c2ccnc(NCCCNS(=O)(=O)c3cccc(F)c3)n2)c1`: 19.1%.
